Data on twelve compounds can be found in PubChem BioAssay (NCI).

The panel holds about 83,000 compounds, 20% with a hit somewhere; the sample as a whole holds those more often.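 Results are percent growth after 48 hours of single-concentration exposure. 100 means growth as in untreated cells, lower positive values show inhibition; negative values down to -100 show cell death.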 Unmarked numbers belong to inactive results. Calls of active or inactive are those of the source. Rule for the calls: active = growth percent below 10; inactive = the rest.

Holding throughout (experiment): NCI-60 one-dose screen, 48 h (100 = growth as untreated, 0 = no growth, -100 = all killed)
Common to all, as to details: 10 µM unless noted

Assay [1] has as its system NCI-H23 lung.
The test system of assay [2] is NCI-H226 lung.
In assay [3] the test system is NCI-H322M lung.
In assay [4] the test system is HOP-62 NSCLC.
Assay [5] concerns NCI-H460 lung.
Assay [6] relates to HOP-92 NSCLC.
For assay [7], the system named is NCI-H522 lung.
Assay [8] deals with A549/ATCC NSCLC.
Assay [9] has as its system 786-0 renal.
For assay [10], the system named is COLO 205 colon.

Turning to `CC(O)CN1CC(O)=C(c2nc3ccccc3s2)C1=N` (stereo not given), the growth in assay [1] was 83%; in assay [2] it was 103%; in assay [3], 111%; in assay [4] it was 95.2%; in [5], 113%; in [6], 88.1%. The growth was 99.9% in assay [7], 116% in [8], 100% in assay [9] and 108% in assay [10].

With `CCOC(=O)c1cc(C(=O)c2ccc(O)c(O)c2)n2ccc(-c3ccn4c(C(=O)c5ccc(O)c(O)c5)cc(C(=O)OCC)c4c3)cc12`, the growth in [1] is 96.7%; in assay [2], 107%; in [3], 94.3%; in assay [4], 99.7%; in [5] it was 101%; in assay [6], 45.7%. Further, the growth was 82.7% in assay [7], 92.3% in [8], 87% in [9] and 102% in assay [10].

`O=C(COc1ccc(-c2nc3cc(Cl)c(Cl)cc3[nH]2)cc1)N=Nc1c(O)[nH]c2ccccc12`: the growth was 31.8% in [1]; -30.2% (active) in assay [2]; 4.51% (active) in [3]; 50.1% in assay [4]; -69.6% (active) in assay [5]; -33.3% (active) in assay [6]. For the same compound, the growth in [7] was 13.6%; in assay [8] it was 29%; in assay [9], -44.8% (active); in assay [10], 12.6%.

For `O=C1C=CC(=O)N1c1ccc2c(c1)Cc1cc(F)ccc1-2`, the growth in assay [1] is 101%; in assay [2] it was 99.3%; in [3] it was 93%; in assay [4], 93.8%; in assay [5], 111%; in assay [6], 83.4%. Besides, the growth in assay [7] is 91.1%; in assay [8], 97.9%; in assay [9], 112%; in assay [10], 94%.

As to `O=C1Nc2c(ccc(Cl)c2Cl)/C1=C\c1cc(C(F)(F)F)cc(C(F)(F)F)c1`, the growth in [1] was 13.3%; in assay [2], 24.5%; in assay [3] it was 74.1%; in [4] it was 20.2%; in assay [5] it was -18% (active); in assay [6] it was -22.6% (active). Further, the growth in assay [7] is 22.3%; in assay [8], 26%; in assay [9], -11.2% (active); in [10] it was -74.9% (active).

Take `O=S(=O)(Nc1ccc(Cl)c(F)c1)c1ccc(-c2cnc(C3CC3)o2)cc1`: the growth in assay [1] is 25.2%; in assay [2], 58.6%; in assay [3] it was 39.7%; in assay [4], 32.5%; in [5], 13.5%; in assay [6] it was 42%. The growth in assay [7] was -15.8% (active); in assay [8] it was 30.1%; in assay [9], 42.6%; in assay [10], 1.76% (active).

As to `O=c1c2c3c(sc2nc(N/N=C/c2cn(-c4ccccc4)nc2-c2ccc(Cl)cc2)n1Cc1ccccc1)CCCC3`, the growth was 106% in assay [1]; 102% in assay [2]; 111% in [3]; 98.5% in assay [4]; 97.7% in assay [5]; 74.2% in assay [6]. For the same compound, the growth in [7] was 84.7%; in assay [8] it was 83.6%; in assay [9], 95.2%; in [10] it was 109%.

On to `NC1=C(Cl)C(=O)c2ccc(S(N)(=O)=O)cc2C1=O`, for which the growth in assay [1] is -49.8% (active); in assay [2], -51% (active); in assay [3] it was -97% (active); in [4] it was -68.2% (active); in [5] it was -65.8% (active); in assay [6], -58.1% (active). Moreover, the growth in assay [7] is -84.1% (active); in assay [8] it was -53.7% (active); in assay [9], -29.8% (active); in assay [10], -90.3% (active).

Regarding `CN1CCN=C1c1ccc(NC(=O)c2ccc(C(=O)Nc3ccc(C4=NCCN4C)cc3)cc2)cc1`, the growth in assay [1] is 90.2%; in [2], 98.6%; in assay [3], 92.2%; in assay [4], 97.8%; in assay [5], 91%; in assay [6], 82.5%. For the same compound, the growth was 87% in [7], 101% in [8], 101% in assay [9] and 99.6% in assay [10].

Turning to `CCC([N+](=O)[O-])S(=O)(=O)c1ccc(C)cc1` (stereo not given), the growth in assay [1] is 93.2%; in [2] it was 102%; in assay [3], 112%; in assay [4], 84.7%; in [5], 104%; in assay [6] it was 87.9%. For the same compound, the growth in assay [7] is 89.3%; in assay [8], 96.7%; in assay [9], 89.4%; in assay [10], 115%.

Consider `CC/C=C\C/C=C\C[C@H]1C/C=C2/C(=O)C=C[C@@H]2C/C=C\CCC(=O)O1`, for which the growth in assay [1] was 12.1%; in assay [2] it was -36.1% (active); in assay [3] it was 45.3%; in [4], -1.49% (active); in assay [5], -4.43% (active); in assay [6], -11.8% (active). Besides, the growth in assay [7] was -69.9% (active); in assay [8] it was 2.89% (active); in assay [9] it was -43.7% (active); in assay [10], -29.9% (active).

Regarding `Clc1ccc2c(NCCCCNc3nc(N4CCCCC4)nc4ccccc34)ccnc2c1`, the growth is 53.1% in assay [1]; 35.8% in [2]; 6.86% (active) in assay [3]; -11.1% (active) in assay [4]; 6.3% (active) in assay [5]; -35.3% (active) in assay [6]. The growth is -18.6% (active) in assay [7], 16.2% in assay [8], -90.3% (active) in assay [9] and -64.5% (active) in [10].
